This is an account of results in article PMC7862700, “An all-to-all approach to the identification of sequence-specific readers for epigenetic DNA modifications on cytosine”.

What all share (experiment): DAPPL (digital affinity profiling via proximity ligation, sequencing); 10 mM Tris-HCl pH 7.5, 50 mM NaCl, 1 mM DTT, 4% glycerol, room temperature, 30 min; GST-TFs on glutathione beads, 16-mer random dsDNA library, 0.1% formaldehyde crosslink after washing; high values mean tight binding
Common to all, as to conditions: protein: recombinant; tags: N-terminal GST; dsDNA, one strand shown

One assay has as its target T1, GABPA (Homo sapiens, UniProt Q06546 1-454).
T1 sequence: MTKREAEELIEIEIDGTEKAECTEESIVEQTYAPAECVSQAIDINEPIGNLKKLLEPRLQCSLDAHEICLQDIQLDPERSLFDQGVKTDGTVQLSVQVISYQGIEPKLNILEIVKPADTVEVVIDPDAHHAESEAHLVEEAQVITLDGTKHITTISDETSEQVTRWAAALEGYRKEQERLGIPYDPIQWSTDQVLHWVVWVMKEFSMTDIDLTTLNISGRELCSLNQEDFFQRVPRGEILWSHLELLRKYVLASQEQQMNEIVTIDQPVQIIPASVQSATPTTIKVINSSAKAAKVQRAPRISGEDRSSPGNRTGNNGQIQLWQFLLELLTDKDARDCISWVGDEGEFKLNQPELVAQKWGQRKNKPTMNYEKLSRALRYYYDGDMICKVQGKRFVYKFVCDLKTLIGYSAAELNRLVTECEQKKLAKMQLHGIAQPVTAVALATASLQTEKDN
In short, it runs like this:
(§1)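 Binding signal is defined as a hexamer's read frequency for one factor over its frequency for the tag-only sample. To obtain reads, GST-fused human transcription factors were expressed in yeast, captured on glutathione beads, barcoded with DNA and pooled with that sample. Pools met 200 nmole of a 16-mer random double-stranded DNA library in Tris/NaCl/DTT/glycerol buffer for 30 min at room temperature before washing, 0.1% formaldehyde crosslinking, proximity ligation (BsaI/T4 ligase, 1 h, 37 °C), PCR and Illumina NextSeq500 sequencing.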

In another assay the target is T2, EHF (Homo sapiens, UniProt Q9NZC4 1-300).
T2 sequence: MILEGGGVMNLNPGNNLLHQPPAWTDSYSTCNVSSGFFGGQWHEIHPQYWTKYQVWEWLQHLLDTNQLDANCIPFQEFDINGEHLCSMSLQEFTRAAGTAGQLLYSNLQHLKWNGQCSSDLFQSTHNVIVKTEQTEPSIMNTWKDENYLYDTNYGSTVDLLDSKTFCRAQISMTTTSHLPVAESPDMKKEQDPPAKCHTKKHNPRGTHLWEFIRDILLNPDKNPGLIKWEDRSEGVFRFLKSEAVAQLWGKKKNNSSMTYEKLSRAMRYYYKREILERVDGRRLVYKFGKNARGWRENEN
The essentials:
as §1

The next assay deals with SPI1 (Homo sapiens, UniProt P17947 1-270). The essentials:
as §1

For the next assay, the target named is T3, ELK3 (Homo sapiens, UniProt P41970 1-407).
T3 sequence: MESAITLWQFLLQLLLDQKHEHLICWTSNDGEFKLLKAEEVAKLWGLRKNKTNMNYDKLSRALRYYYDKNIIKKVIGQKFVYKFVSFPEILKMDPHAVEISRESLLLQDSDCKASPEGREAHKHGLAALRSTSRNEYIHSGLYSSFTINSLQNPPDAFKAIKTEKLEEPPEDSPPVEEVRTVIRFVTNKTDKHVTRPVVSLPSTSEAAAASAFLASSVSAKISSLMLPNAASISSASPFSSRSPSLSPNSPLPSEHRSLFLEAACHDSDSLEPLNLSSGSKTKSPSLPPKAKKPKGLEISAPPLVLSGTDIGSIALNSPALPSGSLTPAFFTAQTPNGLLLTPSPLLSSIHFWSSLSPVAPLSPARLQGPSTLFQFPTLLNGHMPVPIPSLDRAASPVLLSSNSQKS
In short, it runs like this:
as §1

Another assay addresses T4, FEV (Homo sapiens, UniProt Q99581 1-238).
T4 sequence: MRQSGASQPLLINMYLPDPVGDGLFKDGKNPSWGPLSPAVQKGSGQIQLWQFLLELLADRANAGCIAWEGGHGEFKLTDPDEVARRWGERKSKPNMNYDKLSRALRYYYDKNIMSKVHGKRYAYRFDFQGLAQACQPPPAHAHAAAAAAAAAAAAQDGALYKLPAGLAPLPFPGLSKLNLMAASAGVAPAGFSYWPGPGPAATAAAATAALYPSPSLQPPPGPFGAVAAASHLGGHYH
The essentials: as §1

For the next assay, the target named is T5, SPIC (Homo sapiens, UniProt Q8N5J4 1-248).
T5 sequence: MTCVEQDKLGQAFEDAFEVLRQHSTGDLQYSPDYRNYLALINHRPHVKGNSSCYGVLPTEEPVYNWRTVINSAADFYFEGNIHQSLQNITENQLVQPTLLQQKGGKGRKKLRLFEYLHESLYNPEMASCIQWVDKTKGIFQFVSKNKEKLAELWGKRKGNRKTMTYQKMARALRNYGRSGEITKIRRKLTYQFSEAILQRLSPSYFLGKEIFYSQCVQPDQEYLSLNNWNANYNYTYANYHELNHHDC
In short, it runs like this: as §1

In another assay the target is T6, ELF3 (Homo sapiens, UniProt P78545 1-371).
T6 sequence: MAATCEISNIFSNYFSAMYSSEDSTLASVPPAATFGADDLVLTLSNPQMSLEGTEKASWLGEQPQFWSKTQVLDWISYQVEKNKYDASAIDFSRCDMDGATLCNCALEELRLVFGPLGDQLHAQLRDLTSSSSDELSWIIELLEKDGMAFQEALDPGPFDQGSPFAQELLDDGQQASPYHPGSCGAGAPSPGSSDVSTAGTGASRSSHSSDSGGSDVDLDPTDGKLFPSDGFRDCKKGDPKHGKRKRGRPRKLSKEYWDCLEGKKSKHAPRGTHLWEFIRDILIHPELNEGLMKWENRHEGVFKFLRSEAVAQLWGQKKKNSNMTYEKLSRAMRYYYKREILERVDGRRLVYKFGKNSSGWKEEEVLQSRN
In short, it runs like this: as §1

For a further assay, the target named is ETV1 (Homo sapiens, UniProt P50549 1-477). The essentials:
as §1

Another assay addresses T7, ERF (Homo sapiens, UniProt P50548 1-548).
T7 sequence: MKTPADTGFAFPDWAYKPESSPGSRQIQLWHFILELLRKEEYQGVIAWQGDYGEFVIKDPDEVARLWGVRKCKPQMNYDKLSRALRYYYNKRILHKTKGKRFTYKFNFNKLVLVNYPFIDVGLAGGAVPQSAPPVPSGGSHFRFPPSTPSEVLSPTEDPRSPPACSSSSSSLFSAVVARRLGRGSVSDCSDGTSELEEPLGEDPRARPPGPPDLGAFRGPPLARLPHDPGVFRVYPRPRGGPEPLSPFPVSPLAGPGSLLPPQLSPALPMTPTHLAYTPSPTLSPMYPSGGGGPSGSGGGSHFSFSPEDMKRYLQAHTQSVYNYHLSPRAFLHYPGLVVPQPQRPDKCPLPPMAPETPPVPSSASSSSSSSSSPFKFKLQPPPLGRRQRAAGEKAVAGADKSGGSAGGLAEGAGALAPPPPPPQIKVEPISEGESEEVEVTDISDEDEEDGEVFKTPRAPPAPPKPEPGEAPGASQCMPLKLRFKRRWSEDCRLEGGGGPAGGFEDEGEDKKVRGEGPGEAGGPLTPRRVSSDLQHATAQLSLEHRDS
In short, it runs like this: as §1

The target in the next assay is T8, ETS2 (Homo sapiens, UniProt P15036 1-469).
T8 sequence: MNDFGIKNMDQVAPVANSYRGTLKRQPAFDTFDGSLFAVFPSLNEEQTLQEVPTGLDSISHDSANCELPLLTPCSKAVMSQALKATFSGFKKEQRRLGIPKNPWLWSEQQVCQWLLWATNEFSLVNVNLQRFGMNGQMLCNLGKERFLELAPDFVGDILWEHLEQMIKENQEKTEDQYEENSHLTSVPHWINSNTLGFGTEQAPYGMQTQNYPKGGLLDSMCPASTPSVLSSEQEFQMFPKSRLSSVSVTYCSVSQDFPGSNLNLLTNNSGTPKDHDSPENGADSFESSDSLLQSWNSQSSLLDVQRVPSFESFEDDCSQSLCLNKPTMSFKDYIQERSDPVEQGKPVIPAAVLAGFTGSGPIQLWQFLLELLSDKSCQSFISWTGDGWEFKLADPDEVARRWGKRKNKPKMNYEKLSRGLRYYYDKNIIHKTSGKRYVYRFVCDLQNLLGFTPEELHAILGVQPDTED
In short, it runs like this: as §1

The next assay addresses T9, ELF5 (Homo sapiens, UniProt Q9UKW6-2 1-255).
T9 sequence: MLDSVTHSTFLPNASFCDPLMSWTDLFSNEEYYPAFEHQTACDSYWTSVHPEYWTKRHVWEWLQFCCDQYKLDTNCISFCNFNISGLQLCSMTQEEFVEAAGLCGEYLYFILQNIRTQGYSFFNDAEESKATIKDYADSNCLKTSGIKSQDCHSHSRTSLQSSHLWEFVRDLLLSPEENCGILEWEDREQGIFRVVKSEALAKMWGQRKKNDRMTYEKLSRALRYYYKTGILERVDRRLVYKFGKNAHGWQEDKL
In short, it runs like this:
as §1

For a further assay, the target named is T10, ETV3 (Homo sapiens, UniProt P41162-2 1-143).
T10 sequence: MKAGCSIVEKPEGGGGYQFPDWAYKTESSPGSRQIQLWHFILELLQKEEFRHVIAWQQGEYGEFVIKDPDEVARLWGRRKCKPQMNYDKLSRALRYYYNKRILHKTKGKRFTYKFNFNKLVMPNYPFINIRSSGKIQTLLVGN
In short, it runs like this: as §1

The target in another assay is ETV6 (Homo sapiens, UniProt P41212 1-452). The essentials: as §1
Chain of ETV6 (P41212 whole entry): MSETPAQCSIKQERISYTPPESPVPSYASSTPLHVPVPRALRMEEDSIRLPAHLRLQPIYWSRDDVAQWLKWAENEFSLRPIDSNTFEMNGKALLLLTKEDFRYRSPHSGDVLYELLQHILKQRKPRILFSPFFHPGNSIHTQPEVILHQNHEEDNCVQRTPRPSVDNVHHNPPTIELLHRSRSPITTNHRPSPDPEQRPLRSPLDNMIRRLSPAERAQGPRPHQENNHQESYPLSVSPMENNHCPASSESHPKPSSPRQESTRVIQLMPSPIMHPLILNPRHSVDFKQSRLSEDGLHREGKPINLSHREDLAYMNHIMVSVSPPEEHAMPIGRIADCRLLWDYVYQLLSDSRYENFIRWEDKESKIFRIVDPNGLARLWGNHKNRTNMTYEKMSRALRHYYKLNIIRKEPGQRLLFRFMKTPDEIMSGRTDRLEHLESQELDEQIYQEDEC
In the next assay the target is T11, ETV2 (Homo sapiens, UniProt O00321 1-342).
T11 sequence: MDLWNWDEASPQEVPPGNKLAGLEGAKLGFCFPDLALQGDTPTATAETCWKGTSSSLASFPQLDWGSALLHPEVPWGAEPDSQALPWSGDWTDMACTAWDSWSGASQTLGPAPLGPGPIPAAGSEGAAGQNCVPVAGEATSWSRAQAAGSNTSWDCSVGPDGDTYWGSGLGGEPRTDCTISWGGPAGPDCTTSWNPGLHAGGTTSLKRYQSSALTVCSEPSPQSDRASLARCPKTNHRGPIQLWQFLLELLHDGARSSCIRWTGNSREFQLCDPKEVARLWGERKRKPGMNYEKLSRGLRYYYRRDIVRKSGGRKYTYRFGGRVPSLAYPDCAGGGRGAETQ
In short, it runs like this:
as §1

Chain of ETV1 (P50549 whole entry): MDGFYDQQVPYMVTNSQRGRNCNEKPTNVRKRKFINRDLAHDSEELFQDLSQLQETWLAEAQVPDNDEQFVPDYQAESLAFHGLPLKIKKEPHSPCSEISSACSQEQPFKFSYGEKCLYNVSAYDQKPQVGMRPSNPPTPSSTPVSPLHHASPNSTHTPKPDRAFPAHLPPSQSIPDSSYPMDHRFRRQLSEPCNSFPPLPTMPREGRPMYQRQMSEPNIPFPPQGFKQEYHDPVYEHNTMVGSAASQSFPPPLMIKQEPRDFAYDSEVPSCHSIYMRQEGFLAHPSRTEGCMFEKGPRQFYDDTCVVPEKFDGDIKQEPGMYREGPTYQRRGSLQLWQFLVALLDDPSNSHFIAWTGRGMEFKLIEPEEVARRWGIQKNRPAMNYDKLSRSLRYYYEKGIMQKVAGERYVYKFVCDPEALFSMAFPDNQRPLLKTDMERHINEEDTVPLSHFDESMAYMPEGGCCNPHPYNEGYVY

For the sequence AGTAGC, the binding signal in the assay with GABPA was 1.03 fold enrichment (6-mer frequency, TF over GST control); with EHF, 1.01 fold enrichment (6-mer frequency, TF over GST control); with SPI1 it was 1.22 fold enrichment (6-mer frequency, TF over GST control); in the assay with ELK3, 1.05 fold enrichment (6-mer frequency, TF over GST control); in the assay with FEV, 1.04 fold enrichment (6-mer frequency, TF over GST control); in the assay with SPIC, 1.04 fold enrichment (6-mer frequency, TF over GST control). In addition, the binding signal in the assay with ELF3 was 1.03 fold enrichment (6-mer frequency, TF over GST control); with ETV1, 1.05 fold enrichment (6-mer frequency, TF over GST control); with ERF, 1.01 fold enrichment (6-mer frequency, TF over GST control); with ETS2 it was 1.07 fold enrichment (6-mer frequency, TF over GST control); with ELF5 it was 1.04 fold enrichment (6-mer frequency, TF over GST control); with ETV3, 1.08 fold enrichment (6-mer frequency, TF over GST control). The binding signal in the assay with ETV6 was 1.08 fold enrichment (6-mer frequency, TF over GST control).

In the case of GTGCCG, the binding signal in the assay with SPIC was 1.03 fold enrichment (6-mer frequency, TF over GST control); with ETV2 it was 1.01 fold enrichment (6-mer frequency, TF over GST control).

Consider GTTCGT, for which the binding signal in the assay with SPIC was 1.12 fold enrichment (6-mer frequency, TF over GST control); in the assay with ETV2, 1.05 fold enrichment (6-mer frequency, TF over GST control); in the assay with ERF it was 1.12 fold enrichment (6-mer frequency, TF over GST control).
